A number with no mark means an inactive call. The source made the active and inactive calls. Cut-off read from the data, not from the text of the source, unless noted: active = inhibition above about 44%; inactive = the rest.

The nature of assay [1]: StAR promoter reporter inhibitors, counter-screen for LRH-1 inverse agonist project, cell-based, luminescence, high throughput (AID 651611; in the data active = inhibition above about 28%). To be noted: StAR promoter luciferase reporter counterscreen, at 3.6 µM, active compounds read high. In general terms: The purpose of a counterscreen is to sort out artefacts and off-target activity.
Assay [2] addresses Nuclear receptor subfamily 5 group A member 2 (Homo sapiens) (UniProt O00482). Nature of the assay: NR5A2 activity suppression in reporter cells – cell-based, luminescence, confirmation (AID 651613; in the data active = inhibition above about 42%;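 note: HEK293T cells co-transfected with LRH-1 and StAR promoter luciferase reporter; 0% = vehicle wells and 100% = parental cells lacking receptor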). To be noted: cell-based LRH-1 luciferase reporter, inverse agonism; at 3.6 µM; active compounds read high. (Reporter assays use an easily measured gene product as a stand-in for the process of interest.)

Assay [3] addresses Steroidogenic factor 1 (Homo sapiens) (UniProt Q13285). Briefly: inverse agonism at SF1 nuclear receptor – cell-based, luminescence, high throughput, counter-screen for LRH-1 inverse agonist project (AID 651614).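 Note: cells cotransfected with StAR promoter reporter and SF1 expression vector; 0% = vehicle on cells with receptor and 100% = vehicle on cells lacking receptor.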 To be noted: cell-based SF1 luciferase reporter, at 3.6 µM, active compounds read high.
Assay [4] is described as follows: compounds suppressing VP16-driven luciferase signal – cell-based, luminescence, high throughput, counter-screen for LRH-1 inverse agonist project (AID 651615; in the data active = inhibition above about 33%). To be noted: Gal4-VP16 luciferase reporter cells, at 3.6 µM, active compounds read high.

Sequence of Steroidogenic factor 1 (Homo sapiens) (Q13285 whole entry, looked up, the tested form may be a part): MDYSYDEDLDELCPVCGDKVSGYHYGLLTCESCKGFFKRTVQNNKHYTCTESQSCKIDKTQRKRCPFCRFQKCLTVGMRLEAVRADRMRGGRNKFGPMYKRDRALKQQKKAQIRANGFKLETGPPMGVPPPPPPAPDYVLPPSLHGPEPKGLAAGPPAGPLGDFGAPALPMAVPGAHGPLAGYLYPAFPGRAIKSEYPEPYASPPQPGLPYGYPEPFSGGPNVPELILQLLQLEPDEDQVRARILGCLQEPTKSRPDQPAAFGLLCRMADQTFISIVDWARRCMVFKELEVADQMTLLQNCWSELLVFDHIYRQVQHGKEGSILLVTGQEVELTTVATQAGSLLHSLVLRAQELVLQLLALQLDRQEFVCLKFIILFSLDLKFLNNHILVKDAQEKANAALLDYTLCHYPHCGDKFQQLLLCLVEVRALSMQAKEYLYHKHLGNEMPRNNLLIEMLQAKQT
Sequence of Nuclear receptor subfamily 5 group A member 2 (Homo sapiens) (O00482 whole entry, looked up): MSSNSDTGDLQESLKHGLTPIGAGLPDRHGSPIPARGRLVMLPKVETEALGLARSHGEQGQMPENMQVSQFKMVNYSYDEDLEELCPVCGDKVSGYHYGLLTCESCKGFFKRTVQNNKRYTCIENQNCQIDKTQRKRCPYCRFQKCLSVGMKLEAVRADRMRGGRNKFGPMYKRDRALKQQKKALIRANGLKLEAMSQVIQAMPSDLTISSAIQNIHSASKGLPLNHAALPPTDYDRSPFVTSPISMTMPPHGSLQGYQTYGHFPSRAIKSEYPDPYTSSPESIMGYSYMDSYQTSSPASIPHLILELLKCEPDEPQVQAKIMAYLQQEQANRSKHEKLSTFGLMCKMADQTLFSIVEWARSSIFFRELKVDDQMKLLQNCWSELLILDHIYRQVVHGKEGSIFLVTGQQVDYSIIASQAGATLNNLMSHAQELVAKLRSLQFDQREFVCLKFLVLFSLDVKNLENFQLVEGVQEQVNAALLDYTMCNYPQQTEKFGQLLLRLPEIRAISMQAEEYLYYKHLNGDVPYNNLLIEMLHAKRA

What is called inhibition is the relative decrease from the control value, in per cent. Consider `Cc1ccccc1C(=O)N1CCN(c2ccc(NC(=O)c3ccc([N+](=O)[O-])o3)cc2)CC1`, for which the inhibition in assay [1] was 25.2%; in assay [2], 64.4% (active); in assay [3], 69.1% (active); in assay [4] it was 2.37%.
On the same counts, the results for `CCOc1ccc(NC(=O)CSc2nncc(=O)[nH]2)cc1` are 8.36%, 63% (active), 57.7% (active) and -11.2%.
For `O=C(Nc1ccc(Cc2ccncc2)cc1)c1cc(F)c(F)cc1Cl`, the inhibition in assay [1] is -0.62%; in assay [2], 44.2% (active); in assay [3], 37.9%; in assay [4], 10.3%.
Taken in the same sequence, the figures for `CCCCSc1nc(SCC(=O)NCc2ccco2)c2c3c(sc2n1)COC(C)(CC)C3` (centres undefined) were 4.87%, 53.8% (active), 44.6% (active) and -1.29%.
Taken in the same sequence, the figures for `Cc1ccccc1OCC(=O)N/N=C/c1ccc([N+](=O)[O-])o1` were 18.6%, 57.5% (active), 60% (active) and 9.63%.
On the same counts, the results for `CN1C(=O)NC(c2ccccc2[N+](=O)[O-])C2=C1CC(C)(C)CC2=O` (centres undefined) are 3.55%, 19%, -6.97% and 0.8%.
For the compound `CCOc1ccc(CCNC(=O)COC(=O)CSc2ccccc2C)cc1OCC`, the inhibition was 2.02% in assay [1], 49% (active) in assay [2], 41% in assay [3] and 8.24% in assay [4].
Taken in the same sequence, the figures for `Cc1cc(C)nc(NC(=O)c2ccc([N+](=O)[O-])o2)n1` were 17.2%, 61.6% (active), 53.4% (active) and -11.8%.
On the same counts, the results for `CNC(=O)c1nc(C)c(C2(C)CC(c3cccc([N+](=O)[O-])c3)=NO2)s1` (centres undefined) are 8.75%, 27%, 35.6% and -1.29%.
Regarding `COc1cc2c(cc1OC)CN(C(=O)c1ccc([N+](=O)[O-])o1)CC2`, the inhibition in assay [1] is 12.4%; in assay [2], 65.1% (active); in assay [3] it was 64.4% (active); in assay [4], 7.13%.
On the same counts, the results for `O=C(CSC1=NCCS1)N1CCN(c2ccc(Cl)cc2)CC1` are 8.14%, 56.3% (active), 53.3% (active) and 18.2%.
For `CCS(=O)(=O)N1Cc2cc(C(=O)NCC3CC3)nc(-c3cccc(-c4cccnc4)c3)c2[C@@H]1CCO`, the inhibition is 8.53% in assay [1], 47.6% (active) in assay [2], 41.8% in assay [3] and -27.8% in assay [4].
As to `CC(=O)Nc1sc2c(c1-c1nc3ccccc3s1)CN(C(C)C)CC2`, the inhibition is 36.6% (active) in assay [1], 66.4% (active) in assay [2], 61.1% (active) in assay [3] and 80.7% (active) in assay [4].
Taken in the same sequence, the figures for `O=C(Nc1cccc(S(=O)(=O)N2CCCCC2)c1)c1ccc([N+](=O)[O-])o1` were 33.8% (active), 67.3% (active), 69.2% (active) and -4.21%.
For `O=C(Nc1ccc2[nH]c(=O)[nH]c2c1)c1ccc([N+](=O)[O-])o1`, the inhibition is 7.96% in assay [1], 65.1% (active) in assay [2], 65.8% (active) in assay [3] and -11.8% in assay [4].
Taken in the same sequence, the figures for `CCNC(=S)N1CCN(c2nc(CC)nc3sc4c(c23)CCCC4)CC1` were 1.42%, 48.3% (active), 37.6% and 5.39%.
On the same counts, the results for `CCCc1cc(=O)oc2cc(C)cc(OCC(=O)Nc3ccccn3)c12` are 2.99%, 60.1% (active), 61.8% (active) and 3.1%.
As to `O=C(Cn1cnc2c(nnn2-c2ccccc2)c1=O)NCCc1ccccc1`, the inhibition is 13.4% in assay [1], 50.9% (active) in assay [2], 51% (active) in assay [3] and -7.88% in assay [4].
On the same counts, the results for `CCNc1nc(-c2sc(NC(=O)C(C)(C)C)nc2C)c(-n2cc(-c3ccccc3)nn2)s1` are 60.9% (active), 27.6%, 41.4% and 35.7% (active).
On the same counts, the results for `COc1ccc(-n2c(N)c(C(=O)NCc3cccnc3)sc2=S)cc1` are 4.01%, 48.7% (active), 50.4% (active) and -1.03%.
Taken in the same sequence, the figures for `O=[N+]([O-])c1ccc(/C=N/Nc2ccnc3cc(Cl)ccc23)o1` were -10.6%, 44% (active), 40% and -10.5%.
For `O=C(CSc1nc2ccc(F)cc2c(=O)n1-c1ccccc1)Nc1ccc2c(c1)CCC2`, the inhibition was -3.68% in assay [1], 43.3% (active) in assay [2], 47.9% (active) in assay [3] and -3.99% in assay [4].
On the same counts, the results for `CCN(Cc1ccccc1)c1ccc(/C=N/NS(=O)(=O)c2ccc(C)c([N+](=O)[O-])c2)cc1` are 10.9%, 40.7%, 61.3% (active) and 9.15%.
Taken in the same sequence, the figures for `CCOc1ccc(Cc2nnc(SCC(=O)Nc3ccc(C(C)=O)cc3)[nH]c2=O)cc1` were 1.5%, 52% (active), 40.9% and -7.62%.
On the same counts, the results for `COc1ccc(N=C2NN=C(c3c(C)[nH]c4ccccc34)CS2)cc1` are -7.38%, 43.1% (active), 32.1% and -7.14%.
As to `Cc1cc(-n2c(C)cc(C(=O)CSc3ncnc4ccccc34)c2C)no1`, the inhibition was 8.06% in assay [1], 67.2% (active) in assay [2], 61.3% (active) in assay [3] and 36.9% (active) in assay [4].

Values taken from PubChem BioAssay.
